# Data reported in PubChem BioAssay AID651571 (The Scripps Research Institute Molecular Screening Center, 2012).
# Among all 1,500 compounds or so, about 1,300 (87%) were called active. Cut-off read from the data, not from the text of the source: active = inhibition above about 9%; inactive = the rest. So high a share suggests a set chosen from earlier hits. The list is a sample of the results.
# Assay: PG9 antibody small-molecule binding – biochemical, TR-FRET, confirmation (AID 651571)
# Settings: at 6.7 µM, active compounds read high
row,SMILES,inhibition
1,N#C/C=C1\Sc2ccccc2C(=O)N1CC(=O)N1CCN(S(=O)(=O)c2ccccc2)CC1,22.1% (active)
2,COC(=O)C1=C(C)N(Cc2ccccc2C(F)(F)F)C(=NCc2ccc(OC)cc2)NC1c1cccc(C(F)(F)F)c1 (stereo not drawn),6.91% (inactive)
3,CCCc1nc(SCC(=O)Nc2ccc(S(=O)(=O)N(C)C)cc2)c2ccccc2n1,34.5% (active)
4,CCn1c(SCC(=O)Nc2cccc(F)c2)nnc1-c1cc2cc(Br)ccc2o1,40.1% (active)
5,Cn1c(=S)sc2ccc3ccccc3c21,11.9% (active)
6,CCCCNC(=O)CSc1nc2n[nH]c(C)c2c(=N)n1-c1cccc(Cl)c1C,38.3% (active)
7,O=C(C1=C(O)C(=O)N(Cc2ccccc2)C1c1ccco1)c1ccco1 (stereo not drawn),31.8% (active)
8,O=C(N=C1SC2CS(=O)(=O)CC2N1Cc1ccccc1)c1ccccc1 (stereo not drawn),34.1% (active)
9,COCCCNc1nc2c(-c3cccc(C)c3)nnn2c2ccc(Cl)cc12,19.2% (active)
10,Cc1cccc(Nc2nc3c(S(=O)(=O)c4ccccc4)nnn3c3ccccc23)c1C,41.2% (active)
11,O=C(NCc1ccc(Cl)cc1)c1cc2c(nc3sccn32)s1,17.8% (active)
12,COc1ccc(-n2nnnc2-c2nc3ccccc3s2)cc1,30.8% (active)
13,O=C(Oc1ccccc1)Oc1ccc2c(c1)oc(=O)c1ccccc12,46.9% (active)
14,Cc1ccc(-n2ncc3c(=O)n(-c4ccc(C)c(C)c4)c(-c4ccco4)nc32)cc1,8.17% (inactive)
15,O=C(O)CCC(=O)Nc1nc2ccc([N+](=O)[O-])cc2s1,5.06% (inactive)
16,N#Cc1ccccc1Sc1ccccc1C(=O)OCC(=O)NC1CCCCC1,27.3% (active)
17,COC(=O)c1ccc(NC(=S)Nc2cccc(C)n2)cc1,11% (active)
18,O=C(COC(=O)c1ccc2c(c1)OCCO2)NCc1ccccc1Cl,29.8% (active)
19,COCCNC(=O)c1cc2c(Br)ccc(Br)c2nc1N,16.4% (active)
20,Cc1nc(-c2ccccc2)sc1-c1nc(-c2ccccc2)ncc1S(=O)(=O)c1ccccc1,8.54% (inactive)
21,O=C(Nc1cccc(S(=O)(=O)Nc2ccc(Cl)cc2)c1)c1ccc2c(c1)OCCO2,23.1% (active)

row,SMILES,inhibition
1,N#Cc1ccccc1NC(=O)c1cccc(COc2ccc(Cl)cc2Cl)c1,15.1% (active)
2,Cc1ccc(-c2cc(C(=O)NCc3cn(C)nc3C)c3cc(Br)ccc3n2)cc1,18.5% (active)
3,Cc1cc(Br)ccc1NC(=O)c1sc2ncn(CC(=O)N3CCN(c4ccccn4)CC3)c(=O)c2c1C,5.44% (inactive)
4,O=C(Nc1c(Br)cc2c(c1Br)Cc1cc([N+](=O)[O-])ccc1-2)C(Cl)Cl,51.1% (active)
5,COc1ccc(CC(=O)Nc2ccc(-c3nnc(-c4ccccc4)o3)cc2)cc1,18.3% (active)
6,CCOc1cccc(NC(=O)Cn2nc(-c3ccc4c(c3)OCCO4)ccc2=O)c1,14.5% (active)
7,Cc1nc2cc(NC(=O)CSc3nc4c(C)cccc4cc3C#N)ccc2s1,46.4% (active)
8,C=CCn1c(=NC(=O)c2cccs2)sc2cc(NC(C)=O)ccc21,9.74% (active)
9,Cc1c(-c2ccccc2)nc(N)c(C#N)c1-c1cccs1,18.6% (active)
10,C=CCOc1cccc(C2C(C(=O)c3ccc(C)o3)=C(O)C(=O)N2CCCn2ccnc2)c1 (stereo not drawn),19.4% (active)
11,COc1cccc(-c2ccc(C#N)c(SCC(=O)NCCc3ccc(Cl)cc3)n2)c1,7.22% (inactive)
12,Cc1nc2nc(SCC(=O)c3ccccc3)[nH]c2cc1Br,28.4% (active)
13,CCCOc1ccc(C2C(C(=O)c3ccc(C)o3)=C(O)C(=O)N2CCCn2ccnc2)cc1 (stereo not drawn),53% (active)
14,COc1ccc(CCNC(=O)CSc2nc(-c3ccc(OC)c(OC)c3)ccc2C#N)cc1,26% (active)
15,Cc1ccc(-n2c(SCC(=O)NCCC3=CCCCC3)nc3n[nH]c(C)c3c2=N)cc1Cl,22.1% (active)
16,CC(=O)c1sc(NC(=O)CCCOc2ccccc2C)nc1C,18.4% (active)
17,O=C1C(=O)N(CCN2CCOCC2)C(c2cccc(Cl)c2)/C1=C(/O)c1ccc2c(c1)OCO2 (stereo not drawn),26.7% (active)
18,CCOC(=O)c1c(C)[nH]c(C(=O)OCC(=O)c2ccc(OC)cc2OC)c1C,45.1% (active)
19,O=C(O)CCCCCNc1ncnc2ccc(Br)cc12,28.1% (active)
20,CCn1nnc2cc(C(=O)Nc3ccc(C(=O)OC(C)C)cc3)ccc21,25.6% (active)
21,C=CCn1c(=NC(=O)c2ccc(S(=O)(=O)N3CCCC3)cc2)sc2cc(NC(C)=O)ccc21,29.4% (active)

row,SMILES,inhibition
1,CC1(C)Cc2ccccc2-c2[nH]c(=S)[nH]c(=O)c21,9.89% (active)
2,N#Cc1c(N)nc2c3c(sc(=N)c2c1N)NC(=O)CC3c1ccccc1Cl (stereo not drawn),24.9% (active)
3,Cc1cc(C)cc(NC(=O)C2CCCN(S(=O)(=O)c3ccc4[nH]c(=O)ccc4c3)C2)c1 (stereo not drawn),23.8% (active)
4,CC(=O)c1cc(C#N)c(SCC(=O)Nc2nccs2)nc1C,27.5% (active)
5,COc1ccc(Cl)cc1NC(=O)Cn1nc(-c2ccc(C)cc2)n(C)c1=S,12.2% (active)
6,COc1cccc(NS(=O)(=O)c2ccc3[nH]cc(C(=O)NCCCOC(C)C)c(=O)c3c2)c1,18.6% (active)
7,CCOc1ccc2cc(C#N)c(SCC(=O)OC)nc2c1,48.4% (active)
8,N#Cc1c(-c2cccs2)nc(SCC(=O)c2ccc(Br)cc2)[nH]c1=O,29.8% (active)
9,CCOc1cc2ccccc2cc1C(=O)Nc1ccccn1,12.1% (active)
10,CC(C)OCCCNC(=O)c1cc(Sc2ccc(F)cc2)nc2ccccc12,25.9% (active)
11,CCc1ccc(NC(=O)CSc2nnc(-c3cnccn3)n2Cc2ccco2)cc1,22.4% (active)
12,S=c1[nH]c2ccccc2c2ccccc12,14.6% (active)
13,COc1ccc(-c2csc(NC(=O)c3ccc(N4C(=O)CCC4=O)cc3)n2)cc1OC,15.2% (active)
14,COc1ccc(-c2c(C)nn3c(N4CCC(C(=O)N5CCCCC5)CC4)cc(C)nc23)cc1OC,13.9% (active)
15,O=C(Nc1nnc(-c2ccccc2F)s1)c1ccccc1F,38.5% (active)
16,Fc1cc(F)c2nc(Nc3nc4c(F)cccc4s3)sc2c1,9.6% (active)
17,Cc1cc2c(cc1C)N1C(=O)c3cc4ccccc4cc3NC(=O)C1C(=O)N2 (stereo not drawn),12.3% (active)
18,CCOc1ccc(C(=O)COC(=O)c2ccc(-n3cnnn3)cc2)cc1,27.8% (active)
19,CC(=O)c1sc2nc(SCC(=O)N3CCCCC3)[nH]c(=O)c2c1C,25.6% (active)
20,O=C1COc2ccc(C(=O)COC(=O)c3ccccc3Cl)cc2N1,24.8% (active)
21,COc1cccc(-n2c(SCC(=O)c3c[nH]c4ccccc34)nc3ccccc3c2=O)c1,27% (active)
